Laboratory results published in the supplement of paper PMC6805474.

Columns and labels:
[1] = test system: Schistosoma mansoni schistosomula (LE); test: XTT viability relative to DMSO control; higher = more viable (less active); conditions: 72 h; 10 µM
Description: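 XTT/PMS was then added for a further 24 h (72 h total) and A450 was read. % viability = (sample - heat-killed control)/(DMSO control - heat-killed control) x 100, from duplicate wells in two independent experiments.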

[2] = test system: Schistosoma mansoni schistosomula (NMRI); test: phenotypic severity score (0-4); higher = more antischistosomal effect, active = 2 or more; conditions: 10 µM
[3] = test system: Schistosoma mansoni schistosomula (Liberian); test: drug effect (1 - score/DMSO control score) (fraction); higher = more antischistosomal effect, active = 0.5 or more; extreme values may be limits of the assay; conditions: 10 µM
Outline: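 Schistosomula of the Liberian strain of Schistosoma mansoni were mechanically transformed from cercariae, pre-incubated for at least 12 h, and placed at 50 per well in flat-bottom 96-well plates with Medium 199 containing 5% FCS. Compounds were tested in duplicate at 10 µM at 37 °C and 5% CO2, alongside wells holding 0.1% DMSO. Parasites were scored visually at 10× after 24, 48 and 72 h on a quarter-point scale running from 3 (normal) to 0 (dead). Drug effect came from the mean test-well score relative to the mean DMSO-well score, with negative values set to zero and plates accepted only when the DMSO wells averaged at least 2.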
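For phenotypic severity score (0-4) in this document: visual microscopic scoring of shape, motility and density changes versus 0.5% DMSO solvent controls, one point per descriptor, degeneracy or death scored 4, mean of duplicate wells.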

Cc1ccc(NC(=O)CC2COc3ccccc3O2)cc1Cl (configuration not stated)
125%: XTT viability [1]
inactive: phenotypic severity score ([2]; 24 h) 0 | phenotypic severity score ([2]; 48 h) 0 | phenotypic severity score ([2]; 72 h) 0 | drug effect ([3]; 24 h) 0.136 | drug effect ([3]; 48 h) 0.3 | drug effect ([3]; 72 h) 0.4

CC(=O)Nc1ccc(-c2noc(CC3CCCN(Cc4cccc(F)c4C)C3)n2)cc1 (configuration not stated)
117%: XTT viability [1]
inactive: phenotypic severity score ([2]; 24 h) 0 | phenotypic severity score ([2]; 48 h) 0 | phenotypic severity score ([2]; 72 h) 0 | drug effect ([3]; 24 h) 0.1 | drug effect ([3]; 48 h) 0.0556 | drug effect ([3]; 72 h) 0.188

NCCN(C(=O)c1ccc(Cl)cc1Cl)c1ccc(OCc2ccc(Cl)cc2)cc1
22.7%: XTT viability [1]
inactive: phenotypic severity score ([2]; 24 h) 0 | phenotypic severity score ([2]; 48 h) 0 | phenotypic severity score ([2]; 72 h) 0 | drug effect ([3]; 24 h) 0.4 | drug effect ([3]; 48 h) 0.333 | drug effect ([3]; 72 h) 0.312

CN1CCN(S(=O)(=O)c2ccc(-c3ccc4c(Nc5ccc6nn[nH]c6c5)ccnc4c3)cc2)CC1
152%: XTT viability [1]
inactive: phenotypic severity score ([2]; 24 h) 0 | phenotypic severity score ([2]; 48 h) 0 | phenotypic severity score ([2]; 72 h) 0 | drug effect ([3]; 24 h) 0.1 | drug effect ([3]; 48 h) 0.135 | drug effect ([3]; 72 h) 0.0909

CCOc1ccc(OCC(=O)Nc2cc(C)cc(C)c2)cc1
inactive: phenotypic severity score ([2]; 24 h) 0 | phenotypic severity score ([2]; 48 h) 0 | phenotypic severity score ([2]; 72 h) 0 | drug effect ([3]; 24 h) 0.0909 | drug effect ([3]; 48 h) 0.05 | drug effect ([3]; 72 h) 0.158
67%: XTT viability [1]

CC(=O)Oc1ccccc1C(=O)Nc1ncc([N+](=O)[O-])s1
active: phenotypic severity score ([2]; 24 h) 2 | phenotypic severity score ([2]; 48 h) 4 | phenotypic severity score ([2]; 72 h) 4 | drug effect ([3]; 72 h) 0.556
102%: XTT viability [1]
inactive: drug effect ([3]; 24 h) 0.2 | drug effect ([3]; 48 h) 0.297

CCc1nc2ccc(C(=O)NCc3ccc4c(c3)OCO4)cn2c1N(C)Cc1cccs1
inactive: phenotypic severity score ([2]; 24 h) 0 | phenotypic severity score ([2]; 48 h) 0 | phenotypic severity score ([2]; 72 h) 0 | drug effect ([3]; 24 h) < 0 | drug effect ([3]; 48 h) 0.1 | drug effect ([3]; 72 h) 0.167
140%: XTT viability [1]

c1ccc2c(c1)CN(CC1CC1)CC1(CCN(Cc3c[nH]c4cnccc34)CC1)O2
inactive: phenotypic severity score ([2]; 24 h) 0 | phenotypic severity score ([2]; 48 h) 0 | phenotypic severity score ([2]; 72 h) 0 | drug effect ([3]; 24 h) < 0 | drug effect ([3]; 48 h) 0.1 | drug effect ([3]; 72 h) 0.211
58%: XTT viability [1]

O=C(NC1=NCCS1)c1sc2cc(F)ccc2c1Cl
inactive: phenotypic severity score ([2]; 24 h) 0 | phenotypic severity score ([2]; 48 h) 0 | phenotypic severity score ([2]; 72 h) 0 | drug effect ([3]; 24 h) 0.0909 | drug effect ([3]; 48 h) 0.1 | drug effect ([3]; 72 h) 0.0182
81%: XTT viability [1]

CS(=O)(=O)c1cccc(-c2cnc3[nH]cc(-c4ccc(CCC(=O)O)cc4)c3c2)c1
inactive: phenotypic severity score ([2]; 24 h) 0 | phenotypic severity score ([2]; 48 h) 0 | phenotypic severity score ([2]; 72 h) 0 | drug effect ([3]; 24 h) 0.227 | drug effect ([3]; 72 h) 0.455
active: drug effect ([3]; 48 h) 0.6
86.9%: XTT viability [1]

CNC(=O)CNc1nc(-c2ccccn2)nc2scc(-c3ccccc3)c12
inactive: phenotypic severity score ([2]; 24 h) 0 | phenotypic severity score ([2]; 48 h) 0 | phenotypic severity score ([2]; 72 h) 0 | drug effect ([3]; 24 h) 0.105 | drug effect ([3]; 48 h) 0.111 | drug effect ([3]; 72 h) 0.125
90%: XTT viability [1]

CCNC(=O)C(C)Nc1nc(-c2cccnc2)nc2sc(C)c(C)c12 (configuration not stated)
81.9%: XTT viability [1]
inactive: phenotypic severity score ([2]; 24 h) 0 | phenotypic severity score ([2]; 48 h) 0 | phenotypic severity score ([2]; 72 h) 0 | drug effect ([3]; 24 h) < 0 | drug effect ([3]; 48 h) < 0 | drug effect ([3]; 72 h) 0.111

Cc1cc(Cl)c(S(=O)(=O)N2CCCC2)cc1OCC(=O)NC1CCCCC1
inactive: phenotypic severity score ([2]; 24 h) 0 | phenotypic severity score ([2]; 48 h) 0 | phenotypic severity score ([2]; 72 h) 0 | drug effect ([3]; 24 h) 0.1 | drug effect ([3]; 48 h) 0.189 | drug effect ([3]; 72 h) 0.212
111%: XTT viability [1]

O=C(Nc1ccc(C(F)(F)F)c(C(F)(F)F)c1)c1cc(Cl)ccc1O
active: phenotypic severity score ([2]; 24 h) 4 | phenotypic severity score ([2]; 48 h) 4 | phenotypic severity score ([2]; 72 h) 4 | drug effect ([3]; 24 h) 1 | drug effect ([3]; 48 h) 1 | drug effect ([3]; 72 h) 1
35.4%: XTT viability [1]

Cc1cc(C(=O)Nc2ccc(-c3ccccc3)cc2)no1
90.7%: XTT viability [1]
inactive: phenotypic severity score ([2]; 24 h) 0 | phenotypic severity score ([2]; 48 h) 0 | phenotypic severity score ([2]; 72 h) 0 | drug effect ([3]; 24 h) 0.1 | drug effect ([3]; 48 h) 0.0811 | drug effect ([3]; 72 h) 0.111

COc1cc(C(F)(F)F)nc2ccc(C)c(N)c12
inactive: phenotypic severity score ([2]; 24 h) 0 | phenotypic severity score ([2]; 48 h) 0 | phenotypic severity score ([2]; 72 h) 0 | drug effect ([3]; 24 h) 0.136 | drug effect ([3]; 48 h) 0.05 | drug effect ([3]; 72 h) 0.0526
79.3%: XTT viability [1]

Nc1nccc2ccc(Oc3ccncc3)cc12
inactive: phenotypic severity score ([2]; 24 h) 0 | phenotypic severity score ([2]; 48 h) 0 | phenotypic severity score ([2]; 72 h) 0 | drug effect ([3]; 24 h) 0.1 | drug effect ([3]; 48 h) 0.222 | drug effect ([3]; 72 h) 0.375
152%: XTT viability [1]

COc1ccc2nc(C)cc(OCC(=O)Nc3ccccc3OC)c2c1
inactive: phenotypic severity score ([2]; 24 h) 0 | phenotypic severity score ([2]; 48 h) 0 | phenotypic severity score ([2]; 72 h) 0 | drug effect ([3]; 24 h) 0.2 | drug effect ([3]; 48 h) 0.278 | drug effect ([3]; 72 h) 0.25
108%: XTT viability [1]

c1ccc(Oc2ccc(-c3cncc(-c4ccc5[nH]ccc5c4)n3)cc2)cc1
active: phenotypic severity score ([2]; 72 h) 2 | drug effect ([3]; 24 h) 0.6 | drug effect ([3]; 48 h) 1 | drug effect ([3]; 72 h) 1
3.06%: XTT viability [1]
inactive: phenotypic severity score ([2]; 24 h) 0 | phenotypic severity score ([2]; 48 h) 0

Cc1nnc(NC(=O)c2cn(-c3ccccc3)nc2-c2ccccc2C)o1
inactive: phenotypic severity score ([2]; 24 h) 1 | phenotypic severity score ([2]; 48 h) 1 | phenotypic severity score ([2]; 72 h) 1 | drug effect ([3]; 24 h) < 0 | drug effect ([3]; 48 h) 0.0811 | drug effect ([3]; 72 h) 0.111
56.8%: XTT viability [1]

O=C(NCCN1CCCC1)c1cc(NCCN2CCOCC2)nc2ccc(Cl)cc12
inactive: phenotypic severity score ([2]; 24 h) 0 | phenotypic severity score ([2]; 48 h) 0 | phenotypic severity score ([2]; 72 h) 0 | drug effect ([3]; 24 h) 0.15 | drug effect ([3]; 48 h) 0.222 | drug effect ([3]; 72 h) 0.438
146%: XTT viability [1]
